The text below walks through data of PubChem BioAssay (Tox21).

Assay [1] in a line: qHTS assay to identify small molecule antagonists of the thyroid receptor (TR) signaling pathway - cell viability counter screen (AID 743064). Note: nearly all actives have a fitted effect of over 50% in size. In a few lines:
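GH3.TRE-Luc rat pituitary cells carrying a TRE-luciferase reporter were treated with compound plus 1 nM T3 (final) for 23.5 h at 37 °C. Viability was then read in the same wells by CellTiter-Fluor fluorescence after a further 30 min.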

The nature of assay [2]: qHTS assay to identify small molecule antagonists of the thyroid receptor (TR) signaling pathway (AID 743065). Note: series mostly up to about 70 µM; nearly all actives have a fitted effect of over 55% in size. The method in brief:
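Antagonism measured as loss of luciferase signal in GH3 cells stably carrying a TRE-luciferase reporter, co-treated with compound and T3 (1 nM final) for 23.5 h at 37 C. Viability was read in the same well by CellTiter-Fluor.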

The test system of assay [3] is thyroid hormone receptor (rat, GH3 cells). The assay is described as follows: qHTS assay to identify small molecule agonists of the thyroid receptor (TR) signaling pathway (AID 743066; calls by dose curve).
The nature of assay [4]: qHTS assay to identify small molecule antagonists of the estrogen receptor alpha (ER-alpha) signaling pathway - cell viability counter screen (AID 743074; calls by dose curve; note: nearly all actives have a fitted effect of over 45% in size).
Assay [5] can be described thus: qHTS assay to identify small molecule antagonists of the estrogen receptor alpha (ER-alpha) signaling pathway using the BG1 cell line - cell viability counter screen (AID 743081).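 Note: compound given together with 17beta-estradiol as the ER stimulus; series mostly up to about 70 µM; nearly all actives have a fitted effect of over 45% in size.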
For another assay, the target named is Aromatase (Homo sapiens) (UniProt P11511). The assay can be described thus: qHTS assay to identify aromatase inhibitors (AID 743083). Note: series mostly up to about 70 µM; nearly all actives have a fitted effect of over 55% in size.
Assay [6] is described as follows: qHTS assay to identify aromatase inhibitors - cell viability counter screen (AID 743084).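 Note: cells stimulated with testosterone during compound exposure; nearly all actives have a fitted effect of over 55% in size.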
Assay [7] deals with Aryl hydrocarbon receptor (Homo sapiens) (UniProt P35869). The assay can be described thus: qHTS assay to identify small molecule that activate the aryl hydrocarbon receptor (AhR) signaling pathway (AID 743085).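 Note: HG2L7.5c1 human HepG2 liver cells with stably integrated DRE-driven firefly reporter; series mostly up to about 70 µM; nearly all actives have a fitted effect of over 15% in size.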 The method in brief: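 HepG2 cells (HG2L7.5c1) stably carrying a firefly luciferase reporter driven by 20 dioxin responsive elements were exposed to compound for 24 h at 37C after a 5 h settling period; luminescence rise (ONE-Glo) indicated activation.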

The nature of assay [8]: qHTS assay to identify small molecule that activate the aryl hydrocarbon receptor (AhR) signaling pathway - cell viability counter screen (AID 743086).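 Note: HepG2 liver cells carrying the AhR DRE luciferase reporter; series mostly up to about 70 µM; nearly all actives have a fitted effect of over 45% in size.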 The method in brief:
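Cytotoxicity counter screen: CellTiter-Fluor signal (30 min, 37 C) in 4000 HepG2 cells/well carrying the DRE-luciferase reporter, following 24 h compound exposure at 37 C.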

Assay [9] addresses Peroxisome proliferator-activated receptor gamma (Homo sapiens) (UniProt P37231). The assay can be described thus: qHTS assay to identify small molecule agonists of the peroxisome proliferator-activated receptor gamma (PPARg) signaling pathway (AID 743094; active = well fitted activation curve with a large enough effect in the signal ratio in the repeat runs, not every such curve was filed as active; the % refers to the signal ratio). In a few lines: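 Cells from the PPARg UAS-bla HEK293H line are plated and incubated 5 h at 37C. Compounds in DMSO are pinned in and left 17 h at 37C. LiveBLAzer B/G substrate is then added for 1 h at room temperature before fluorescence is measured.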

A short description of assay [10]: qHTS assay for small molecule agonists of the antioxidant response element (ARE) signaling pathway (AID 743202; active = well fitted activation curve with a large enough effect in the signal ratio in the repeat runs, not every such curve was filed as active; the % refers to the signal ratio). The method in brief: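 Beta-lactamase reporter activity, read as fluorescence intensity, reflects ARE/Nrf2 pathway induction in HepG2 cells after 16 h compound exposure at 37 C; substrate loading was 2 h at room temperature.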
Assay [11] can be described thus: qHTS assay for small molecule agonists of the antioxidant response element (ARE) signaling pathway - cell viability counter screen (AID 743203; calls by dose curve; note: nearly all actives have a fitted effect of over 55% in size). In a few lines:
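Cytotoxicity was tested in parallel with the ARE reporter screen. ARE-bla HepG2 cells were exposed to compounds for 16 hrs, and viability was taken from CellTiter-Glo luminescence.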

Assay [12] is described as follows: qHTS assay for small molecule activators of the heat shock response signaling pathway - cell viability counter screen (AID 743209). Note: nearly all actives have a fitted effect of over 50% in size. The method in brief: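 Cytotoxicity counter screen run in parallel with the HSE beta-lactamase reporter, using the same wells. HeLa HSE-bla cells received compound for 5 h at 37 C; ATP-based CellTiter-Glo luminescence was measured after 30 min at room temperature.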

Assay [13] is described as follows: qHTS assay for small molecule activators of the heat shock response signaling pathway (AID 743210; active = well fitted activation curve with a large enough effect in the signal ratio in the repeat runs, with a control signal flat, not every such curve was filed as active; the % refers to the signal ratio;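 note: HeLa cells with beta-lactamase reporter driven by heat shock elements; series mostly up to about 63 µM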). In a few lines: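 Fluorescence from a cleaved B/G FRET substrate (2.5 h, room temp) reports HSE-driven beta-lactamase in HeLa cells treated 5 h at 37 C with DMSO-dissolved compounds.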
Assay [14] addresses Estrogen receptor (Homo sapiens) (UniProt P03372). The assay can be described thus: qHTS assay to identify small molecule antagonists of the estrogen receptor alpha (ER-alpha) signaling pathway (AID 743069; active = well fitted curve in the direction sought with a large enough effect in the signal ratio in the repeat runs, not every such curve was filed as active; the % refers to the signal ratio). In a few lines: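 Fluorescence intensity from a beta-lactamase FRET substrate served as the read-out. Cells: HEK293 with stably integrated ER-alpha-UAS-bla reporter. Agonist 17beta-estradiol was co-added with compounds; incubation 18 hr at 37C, substrate 2 hr at room temperature.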

Assay [15] has the same target. The assay can be described thus: qHTS assay to identify small molecule agonists of the estrogen receptor alpha (ER-alpha) signaling pathway (AID 743075; calls by dose curve).
Assay [16] has the same target. The assay can be described thus: qHTS assay to identify small molecule agonists of the estrogen receptor alpha (ER-alpha) signaling pathway using the BG1 cell line (AID 743079). Note: nearly all actives have a fitted effect of over 20% in size. Note: potency is the fitted concentration of half-maximal effect.
Assay [17] can be described thus: qHTS assay to identify small molecule antagonists of the estrogen receptor alpha (ER-alpha) signaling pathway using the BG1 cell line (AID 743080; calls by dose curve;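 note: BG1 cells stimulated with 17beta-estradiol alongside compound; series mostly up to about 70 µM; nearly all actives have a fitted effect of over 25% in size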). In a few lines: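 Luminescence from a 4×ERE-luciferase reporter in BG1-Luc-4E2 cells served as read-out. Cells, pre-cultured 5 days in stripped-serum phenol-red-free medium, were exposed to compound with 17beta-estradiol co-stimulation for 21.5 h at 37 C.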

The nature of assay [18]: qHTS assay to identify small molecule antagonists of the peroxisome proliferator-activated receptor gamma (PPARg) signaling pathway - cell viability counter screen (AID 743194). Note: nearly all actives have a fitted effect of over 55% in size. In a few lines: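 Viability was measured as CellTiter-Glo luminescence in GeneBLAzer PPARg UAS-bla HEK293H cells. These cells had been exposed 17 h at 37 C to compounds together with rosiglitazone at 50 nM final, with the beta-lactamase readout taken in the same wells.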

The target of assay [19] is Peroxisome proliferator-activated receptor gamma (Homo sapiens) (UniProt P37231). The assay is described as follows: qHTS assay to identify small molecule antagonists of the peroxisome proliferator-activated receptor gamma (PPARg) signaling pathway (AID 743191; calls by dose curve; note: series mostly up to about 63 µM; nearly all actives have a fitted effect of over 30% in size). In a few lines: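 Beta-lactamase reporter under UAS control in HEK293H PPARg-bla cells; compound treatment 17 h at 37C. Read-out: fluorescence intensity after 1 h room-temperature incubation with LiveBLAzer B/G FRET substrate.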

Results filed as inconclusive are left out. Active and inactive are the calls of the source. Unless noted, calls come from the whole dose curve; as a rule, active = well fitted curve in the direction sought with a large enough effect in the repeat runs; inconclusive = weak or mixed curves; inactive = no such curve, though single readings can be large; an effect the other way counts as inactive or inconclusive.

Chain of Aryl hydrocarbon receptor (Homo sapiens) (P35869 whole entry, looked up): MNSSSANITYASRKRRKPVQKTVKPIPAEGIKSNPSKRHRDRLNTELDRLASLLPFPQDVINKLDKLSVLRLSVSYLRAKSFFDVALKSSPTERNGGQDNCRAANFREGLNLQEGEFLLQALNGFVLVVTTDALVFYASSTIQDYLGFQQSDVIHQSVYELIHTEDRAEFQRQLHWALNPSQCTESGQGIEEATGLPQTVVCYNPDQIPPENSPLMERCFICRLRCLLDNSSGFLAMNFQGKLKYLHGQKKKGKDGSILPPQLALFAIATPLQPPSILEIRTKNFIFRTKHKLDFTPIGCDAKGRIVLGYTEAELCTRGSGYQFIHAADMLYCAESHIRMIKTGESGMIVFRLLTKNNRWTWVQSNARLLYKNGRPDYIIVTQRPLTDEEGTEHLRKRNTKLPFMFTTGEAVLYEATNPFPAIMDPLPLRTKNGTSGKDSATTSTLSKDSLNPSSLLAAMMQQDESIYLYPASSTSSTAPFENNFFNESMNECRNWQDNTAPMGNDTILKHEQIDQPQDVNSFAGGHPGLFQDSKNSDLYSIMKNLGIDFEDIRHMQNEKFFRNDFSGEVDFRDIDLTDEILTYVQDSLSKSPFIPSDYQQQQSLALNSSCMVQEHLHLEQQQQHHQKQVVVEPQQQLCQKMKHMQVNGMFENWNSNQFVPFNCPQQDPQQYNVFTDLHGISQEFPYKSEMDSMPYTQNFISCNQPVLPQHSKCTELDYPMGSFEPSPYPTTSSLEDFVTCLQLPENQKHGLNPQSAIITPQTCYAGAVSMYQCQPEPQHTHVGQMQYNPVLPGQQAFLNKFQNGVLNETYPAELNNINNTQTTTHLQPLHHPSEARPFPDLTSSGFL
Chain of Aromatase (Homo sapiens) (P11511 whole entry, looked up): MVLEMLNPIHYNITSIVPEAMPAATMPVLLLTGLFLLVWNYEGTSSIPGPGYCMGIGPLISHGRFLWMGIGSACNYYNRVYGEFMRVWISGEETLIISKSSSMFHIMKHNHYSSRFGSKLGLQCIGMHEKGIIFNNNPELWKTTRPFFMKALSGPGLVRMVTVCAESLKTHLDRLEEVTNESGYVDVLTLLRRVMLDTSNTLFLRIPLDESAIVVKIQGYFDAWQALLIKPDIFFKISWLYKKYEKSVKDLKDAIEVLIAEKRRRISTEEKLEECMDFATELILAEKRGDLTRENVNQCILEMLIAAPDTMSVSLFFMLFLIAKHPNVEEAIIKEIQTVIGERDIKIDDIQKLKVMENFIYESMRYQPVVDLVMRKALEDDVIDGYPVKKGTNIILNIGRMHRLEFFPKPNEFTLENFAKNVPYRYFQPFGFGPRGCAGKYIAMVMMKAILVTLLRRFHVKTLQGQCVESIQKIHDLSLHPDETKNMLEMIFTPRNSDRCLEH
Chain of Estrogen receptor (Homo sapiens) (P03372 whole entry, looked up): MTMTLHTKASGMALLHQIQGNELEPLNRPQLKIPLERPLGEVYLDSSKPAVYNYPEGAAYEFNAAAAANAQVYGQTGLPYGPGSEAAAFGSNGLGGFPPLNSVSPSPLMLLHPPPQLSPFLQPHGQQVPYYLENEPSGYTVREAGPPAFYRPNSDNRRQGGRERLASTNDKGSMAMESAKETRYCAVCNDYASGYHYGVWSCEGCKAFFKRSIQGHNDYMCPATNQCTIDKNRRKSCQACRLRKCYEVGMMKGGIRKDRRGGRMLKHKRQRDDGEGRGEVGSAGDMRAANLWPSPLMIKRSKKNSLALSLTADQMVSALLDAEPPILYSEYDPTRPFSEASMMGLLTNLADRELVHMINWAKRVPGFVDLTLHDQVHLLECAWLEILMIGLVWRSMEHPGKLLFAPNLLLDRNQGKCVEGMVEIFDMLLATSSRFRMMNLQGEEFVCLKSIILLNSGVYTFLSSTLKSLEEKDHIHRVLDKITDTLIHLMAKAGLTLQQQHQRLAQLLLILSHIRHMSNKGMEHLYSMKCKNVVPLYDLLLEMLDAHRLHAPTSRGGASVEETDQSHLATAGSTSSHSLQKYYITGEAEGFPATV
Chain of Peroxisome proliferator-activated receptor gamma (Homo sapiens) (P37231 whole entry, looked up): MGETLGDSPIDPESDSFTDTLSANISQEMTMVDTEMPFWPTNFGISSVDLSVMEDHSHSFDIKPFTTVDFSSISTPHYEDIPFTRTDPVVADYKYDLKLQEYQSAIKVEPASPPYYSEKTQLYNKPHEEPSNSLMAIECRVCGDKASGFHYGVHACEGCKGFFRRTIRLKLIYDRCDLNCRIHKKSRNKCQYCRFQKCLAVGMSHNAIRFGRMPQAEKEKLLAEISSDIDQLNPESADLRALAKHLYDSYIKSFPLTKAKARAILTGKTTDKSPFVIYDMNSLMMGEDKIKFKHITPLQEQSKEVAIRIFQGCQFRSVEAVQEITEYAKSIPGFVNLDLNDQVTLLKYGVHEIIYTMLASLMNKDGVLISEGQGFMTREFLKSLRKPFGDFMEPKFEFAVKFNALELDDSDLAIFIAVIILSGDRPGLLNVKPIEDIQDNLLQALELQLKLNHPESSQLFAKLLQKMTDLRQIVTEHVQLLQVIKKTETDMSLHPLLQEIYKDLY

With `COc1ccc(CCO)cc1`, the Potency result in [1], in assay [2], in assay [5], in [6], in assay [7] and in assay [8] was “inactive” each time. In addition, the Potency entry in [9], in assay [10] and in [12] was “inactive” throughout. Also, the result (in [3]; in assay [4]; with Aromatase (Homo sapiens); in assay [11]; in assay [13]) was inactive.
As for `O=C(CN1CCNCC1)NC1CCCCC1`, the Potency result in [1], in assay [15], in assay [16], in [5], in [6] and in assay [7] was “inactive” each time. The Potency result in [8], in [9], in [10] and in assay [12] was “inactive” each time. In addition, the molecule was called inactive (in assay [14]; in assay [4]; in assay [17]; with Aromatase (Homo sapiens); in assay [18]; in [11]). Moreover, in assay [13], the molecule was classed as inactive.
With `CC(O)COC(C)(C)C` (stereo unspecified), the Potency entry in assay [1], in assay [5], in assay [6], in [7], in [8] and in assay [9] was “inactive” in each case. In addition, the Potency entry in [10] and in assay [12] was “inactive” throughout. Besides, the call (in assay [3]; in assay [4]; with Aromatase (Homo sapiens); in assay [18]; in assay [11]; in [13]) was inactive.
Turning to `CC(O)CC(C)O` (stereo unspecified), the Potency result in assay [1], in [5], in assay [6], in assay [7], in assay [8] and in [9] was “inactive” in each case. Also, the Potency entry in assay [10] and in assay [12] was “inactive” each time. In addition, the call (in [3]; in [4]; with Aromatase (Homo sapiens); in [19]; in assay [18]; in assay [11]) was inactive. Also, in assay [13], the result was inactive.
For the molecule `CC(=O)CC(=O)Nc1ccc(C)cc1C`, the Potency entry in [1], in [5], in [6], in [7], in [8] and in assay [10] was “inactive” each time. For the same molecule, the Potency entry in [12] is “inactive”. Besides, the call (in assay [3]; in [4]; with Aromatase (Homo sapiens); in [18]; in assay [11]) was inactive.
Consider `C#CCN[C@@H]1CCc2ccccc21`, for which the Potency entry in [2], in assay [15], in assay [16], in assay [5], in [6] and in assay [7] was “inactive” in each case. For the same molecule, the Potency entry in assay [8], in assay [9] and in assay [10] was “inactive” in each case. For the same molecule, the molecule was called inactive (in [3]; in assay [14]; in assay [4]; in [17]; with Aromatase (Homo sapiens); in assay [19]). Moreover, the molecule was classed as inactive in [18], in assay [11] and in [13].
Regarding `CC(=O)OCC(=O)Nc1cc(C#N)cc(NC(=O)COC(C)=O)c1Cl`, the Potency entry in assay [1], in assay [15], in assay [16], in [6], in [7] and in [8] was “inactive” throughout. Besides, the Potency result in assay [9], in assay [10] and in assay [12] was “inactive” throughout. Besides, the molecule was classed as inactive (in assay [3]; in assay [14]; in assay [4]; with Aromatase (Homo sapiens); in [18]; in assay [11]). The outcome in assay [13] was inactive.
`CC1(C)O[C@H]2CC(=O)OC[C@]23[C@H]2CC[C@@]4(C)[C@H](c5ccoc5)OC(=O)[C@H]5O[C@]54[C@]2(C)C(=O)C[C@@H]13`: the Potency entry in assay [1], in assay [15], in assay [6], in assay [7], in [8] and in assay [9] was “inactive” in each case. For the same molecule, the Potency entry in assay [10] and in [12] was “inactive” each time. In addition, the outcome (in assay [3]; in assay [14]; in [4]; with Aromatase (Homo sapiens); in assay [18]; in [11]) was inactive. For the same molecule, in assay [13], the molecule was called inactive. Moreover, the Potency in assay [16] is 13.3 µM (active).
On to `CC(C)=CCC[C@@](C)(O)[C@H]1CC=C(C)CC1`, for which the Potency entry in assay [1], in assay [5], in assay [6], in assay [7], in assay [8] and in [9] was “inactive” throughout. The Potency result in assay [10] and in assay [12] was “inactive” each time. The molecule was classed as inactive (in [3]; in assay [4]; with Aromatase (Homo sapiens); in [19]; in assay [18]; in assay [11]).
